Shown are actives, neighbours in structure and some others; about 11% of the full set was active somewhere.
L3MBTL1 inh = qHTS Assay for the Inhibitors of L3MBTL1; Potency, µM (series often up to 57.1 µM), for inactives: at the top dose activity, negative = inhibition, hits mostly inhibitors; AlphaScreen L3MBTL1–H3K9me1 peptide binding; actives 0.66% (n = 230,000); further: potency means the concentration at half of the fitted maximal effect; on the % scale 0 is the no-effect control and ±100 the full control effect; nearly all actives have a fitted effect of over 60% in size
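L3MBTL1 (50 nM) pre-complexed 30 min with biotinylated H3(1-15)K9me1 peptide (75 nM), then compounds added for 30 min at room temperature; AlphaScreen streptavidin donor/nickel chelate acceptor beads (10 ug/mL final) read after 30 min dark incubation.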
G9a block = qHTS Assay for Inhibitors of Histone Lysine Methyltransferase G9a | G9a H3K9 monomethylation, AlphaScreen, 2 h | Histone-lysine N-methyltransferase EHMT2 (Homo sapiens), Q96KQ7 | AID 504332, 2011 | Potency, µM (series often up to 102 µM), without a hit: at the highest dose activity, negative = inhibition, actives largely listed as inhibitors | actives 8.8% (n = 350,000); further: potency means the concentration at half of the fitted maximal effect; on the % scale 0 is the no-effect control and ±100 the full control effect; nearly all actives have a fitted effect of over 75% in size
Target sequence (Q96KQ7 913-1193 limits assumed): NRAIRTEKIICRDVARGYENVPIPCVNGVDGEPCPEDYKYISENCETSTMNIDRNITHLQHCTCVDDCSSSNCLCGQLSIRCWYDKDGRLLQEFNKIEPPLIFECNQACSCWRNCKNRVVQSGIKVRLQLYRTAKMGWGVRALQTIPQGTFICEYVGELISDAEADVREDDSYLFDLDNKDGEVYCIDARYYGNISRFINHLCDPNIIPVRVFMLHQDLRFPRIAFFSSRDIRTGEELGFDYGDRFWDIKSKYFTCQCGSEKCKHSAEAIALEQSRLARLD
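Enzyme 20 nM + cpd, 15 min RT; add b-H3K9 pep 500 nM / SAM 20 uM; 2 h RT; anti-H3K9me1 Ab 0.5 ug/mL + SA donor / anti-rabbit acceptor beads 20 ug/mL each, 10 min; AlphaScreen read.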
BAZ2B inh = qHTS Assay for Inhibitors of BAZ2B | Potency, µM (top dose mostly 114 µM), inactives show at the highest dose activity change, negative = inhibition, hits mostly inhibitors | AID 504333, 2011 | AlphaScreen BAZ2B-H3K14Ac peptide displacement | actives 4.4% (n = 360,000); further: potency means the concentration at half of the fitted maximal effect; on the % scale 0 is the no-effect control and ±100 the full control effect; nearly all actives have a fitted effect of over 60% in size
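Compounds, titrated to a top concentration of 110 uM, were incubated 30 min at room temperature with preformed BAZ2B/acetyl-K14 H3 peptide complex (50 nM each). Proximity signal was measured by AlphaScreen after 20 min with beads.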
HP1b binding inh = HTS for Inhibitors of HP1-beta Chromodomain Interactions with Methylated Histone Tails; Chromobox protein homolog 1 (Homo sapiens), P83916; AlphaScreen HP1-beta / biotin-H3K9me3 peptide binding; Potency, µM (doses to about 114 µM), for the others: at the top dose activity change, negative = inhibition, hits mostly inhibitors; actives 0.56% (n = 390,000); AID 540317, 2011; further: potency means the concentration at half of the fitted maximal effect; nearly all actives have a fitted effect of over 70% in size
Target sequence (P83916 whole entry, looked up): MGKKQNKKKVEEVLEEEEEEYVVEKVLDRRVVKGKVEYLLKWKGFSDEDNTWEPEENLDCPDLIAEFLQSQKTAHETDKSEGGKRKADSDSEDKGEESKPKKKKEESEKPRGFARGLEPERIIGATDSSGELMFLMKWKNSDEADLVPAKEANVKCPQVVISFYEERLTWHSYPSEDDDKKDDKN
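AlphaScreen: HP1-beta (50 nM) preformed 30 min with biotin-H3(1-18)K9me3 peptide (50 nM) in PBS pH 7.4, 0.01% Tween-20. Compound added for 30 min at RT, then streptavidin donor/nickel chelate acceptor beads (10 ug/mL) for 30 min.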
PI5P4Ka inh = qHTS for Inhibitors of phosphatidylinositol 5-phosphate 4-kinase (PI5P4K) | PI5P4Kalpha enzyme, ADP-Glo luminescence, 60 min; stronger effect = lower value | max response, % | actives 1.2% (n = 330,000) | AID 652105, 2013; active means max response of -50% or lower; inconclusive means between -30% and -50%; inactive means -30% or higher; further: value at the top dose of about 77 µM; on the % scale 0 is the no-effect control and ±100 the full control effect
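Enzyme plus substrate dispensed, test compounds pinned in, then ATP (5 microM final) added. After 60 min at RT, ADP-Glo reagent 1 for 45 min and reagent 2 for 30 min preceded luminescence imaging.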
JMJD2A Tudor = qHTS Assay for Inhibitors of JMJD2A-Tudor Domain | Potency, µM (highest dose often 114 µM), for inactives: at the top dose activity change, negative = inhibition, usual class: inhibitors | actives 4.4% (n = 390,000) | Lysine-specific demethylase 4A (Homo sapiens), O75164 | AlphaScreen JMJD2A-Tudor / H3K4me3 peptide binding; further: potency means the concentration at half of the fitted maximal effect; on the % scale 0 is the no-effect control and ±100 the full control effect; nearly all actives have a fitted effect of over 50% in size
* = called active by the depositor; ? = inconclusive; · = no result given; [ ] = remark or other dose. Unless noted, the call rests on the fitted dose curve; in most records, active means well fitted inhibition curve with a large enough effect; inconclusive means small, poorly fitted or top-dose-only effect; inactive means no such curve, though single readings can be large or run the other way.

SMILES	L3MBTL1 inh	G9a block	BAZ2B inh	HP1b binding inh	PI5P4Ka inh	JMJD2A Tudor
CCOc1ccc(S(=O)(=O)c2cc3cccc(OCC)c3oc2=O)cc1	·	-4%[59 µM]	1%[57.1 µM]	34%	·	-10%
Cc1cccc(N2CCN(Cc3ccc(Br)o3)CC2)c1C	12%	25µM*	?	-26%	10	28µM*
COc1ccc(NC(=S)Nc2ncccc2C)c(OC)c1	?	?	40µM*	?	·	50µM*
C/C(=N\Nc1nnc(C)c(=O)[nH]1)C(=O)O	12%	45%[2.33 µM]	13µM*	37%	·	?
Cc1cc(C)c2nc(NNC(=O)c3ccc(S(=O)(=O)N4CCCCC4)cc3)sc2c1	?	25µM*	?	9%	0	?
Cn1ncc(Cl)c1C(=O)N/N=C/c1ccccn1	-16%	61%[59 µM]	22µM*	22%	-6	?
Cc1ccc(C(=O)Nc2sc3c(c2C#N)CCCCC3)cc1C	6%	-31%[59 µM]	1%	18%	·	11%
Cc1cc(/C=N/NC(N)=S)c(C)n1-c1ccc(Cl)cc1	-16%	-7%[59 µM]	-30%	-21%	-17	?
CCCCCCCn1c2c(c(=N)c3c1CCC3)CCCC2	-12%	45µM*	?	24%	-8	1%
COc1ccc(S(=O)(=O)N2CCC(C(=O)Nc3ccccc3N3CCCC3)CC2)cc1OC	·	45µM*	-36%	11%	7	-22%
CC(=O)c1ccc(N2CCN(c3ncnc4onc(-c5ccc(Cl)cc5)c34)CC2)cc1	·	2%[59 µM]	-9%	32%	·	-11%
CC(Oc1ccccc1)C(=O)Nc1ccc(C(=O)OCc2cc(=O)n3ccsc3n2)cc1 (stereo unspecified)	·	11%[59 µM]	-14%	1%	·	-10%
O=C(COc1ccccc1[N+](=O)[O-])N(Cc1ccco1)c1ccccn1	·	0%[59 µM]	-24%	46%	·	-8%
OCCOCCn1c(-c2ccccc2)nc(=S)c2c1CCCC2	·	50µM*	6%	20%	-1	-10%
COc1cccc(N2CCN(c3c4c(nc5nncn35)CCC4)CC2)c1	·	8%[59 µM]	-10%	-2%	·	-30%
CC1=CS(=O)(=O)CC1Sc1nc(C)n[nH]1 (stereo unspecified)	?	50µM*	?	31%	0	-8%
COc1ccc(C(=O)Nn2c(CCC(=O)O)ccc2-c2ccc(C)cc2)cc1OC	0%	-30%	-25%	-19%	?	50µM*
O=C1/C(=C/c2ccccn2)SC(=S)N1N1CCOCC1	-1%	56µM*	?	17%	-1	-8%[57.1 µM]
C=CCN1/C(=C2/SC(=S)N(C)C2=O)Sc2ccccc21	-1%	40µM*	?	·	·	·
Cc1nc(Nc2ccc(Cl)cc2Cl)sc1C(=O)Nc1ccccc1	7%	21%[59 µM]	-4%	17%	14	-10%
O=C1CC(/C=C/c2ccc([N+](=O)[O-])cc2)=Nc2ccccc2N1	-13%	·	?	-14%	?	-10%[11.4 µM]
Cc1c(C(O)CN2CCN(Cc3ccc4c(c3)OCO4)CC2)c2ccccc2n1C (stereo unspecified)	·	?	?	-38%	·	56µM*
CC(=O)Nc1ccc(-c2cc(C(=O)O)c3c(-c4ccccc4)[nH]nc3n2)cc1	·	8%[59 µM]	1%	26%	·	1%
O=C([C@@H]1Cc2ccccc2CN1)N1CCN(Cc2ccccc2)CC1	·	32µM*	79µM*	42%	-2	-4%
COC(=O)c1c(N)n(-c2cc(Cl)cc(Cl)c2)c2nc3ccccc3nc12	·	-8%[59 µM]	?	-8%	·	-12%
SMILES	L3MBTL1 inh	G9a block	BAZ2B inh	HP1b binding inh	PI5P4Ka inh	JMJD2A Tudor
COc1ccc(N2CCN(C(=O)C3CCCN(S(=O)(=O)c4ccc(F)cc4)C3)CC2)cc1 (stereo unspecified)	·	·	40µM*	-17%	-3	-32%
CCOc1ccccc1-n1cc2c(c1-c1ccc(OC)cc1)c(=O)n(C)c(=O)n2C	·	?	-24%	7%	·	-30%
Cc1ccc2c(c1)nnn2C1CCN(S(=O)(=O)c2ccc(C(=O)O)cc2)CC1	12%	·	-6%	20%	5	-3%
Cc1ccccc1Cn1c(O)c(N=NC(=S)Nc2ccccc2F)c2ccccc21	·	13µM*	?	?	-1	?
Cc1cc(C)n(Cc2ccc(C(=O)N/N=C/c3ccc(-c4ccc([N+](=O)[O-])cc4)o3)o2)n1	·	-24%	20µM*	?	0	50µM*
O=C(CCSc1nc(-c2ccco2)cc(C(F)(F)F)n1)N1CCCc2ccccc21	?	16µM*	0%	44%	-12	-9%
Cc1[nH]n(-c2ccccc2)c(=O)c1-c1ccccc1	3%	18%[59 µM]	·	-11%	5	-26%
COc1ccc(NC(=O)C2CCN(C(=O)c3ccccc3)CC2)c(OC)c1	1%	-7%[59 µM]	·	6%	·	-3%
COc1cc(NC(=O)COCc2cc(-c3ccc4c(c3)OCO4)on2)c(OC)cc1Cl	·	-8%[59 µM]	2%	13%	·	-16%
O=C(CCn1c(=O)c2sccc2n(Cc2ccccc2F)c1=O)NCc1ccc2c(c1)OCO2	·	-5%[59 µM]	1%	10%	·	-14%
Cc1ccc(-c2nnc(SCC(=O)CC(=O)Nc3ccccc3)n2C)cc1	0%	-21%[59 µM]	-4%	57%	1	-13%[57.1 µM]
CCSC1=C(C#N)C(c2ccc(F)cc2)CC(=O)N1 (stereo unspecified)	8%	-13%	6%	32%	1	-3%
S=C(NCCc1ccccc1)N1CCN(C(=S)NCCc2ccccc2)CC1	3%	-2%	13%	13%	-3	1%
Cc1ccccc1SCC(=O)OCC(=O)NCCNC(=O)COC(=O)CSc1ccccc1C	9%	50µM*	-13%	37%	3	-9%
